Data published in PubChem BioAssay (NCATS).
Values joined by “and” are separate entries in the source; they are usually repeats but may differ in a detail not shown here. Identical values can stand only once. Inconclusive results are not listed. Where a call stands in place of a potency, no number is given. Active and inactive are the calls of the source. Unless noted, calls come from the whole dose curve.

What was measured:
[1] = molecular target: Cytochrome P450 3A4 (Homo sapiens) (UniProt P08684); assay: qHTS Assay for Inhibitors and Substrates of Cytochrome P450 3A4 (AID 884; active = well fitted curve in the direction sought with a large enough effect; an effect the other way counts as inactive or inconclusive; note: nearly all actives have a fitted effect of over 50% in size; note: potency is the fitted concentration of half-maximal effect)
In short: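 Luminescent readout of luciferin produced by CYP3A4 (20 nM) dealkylation of Luciferin-PPXE, 25 uM (its KM). NADPH-driven reaction ran 60 min at RT after 10 min compound preincubation; data scaled to 57 uM ketoconazole as 100% inhibition.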

[2] = MultiTox-Fluor Cytotoxicity Assay - LYMP1-001 - Live Cells (AID 947; active = well fitted curve in the direction sought with a large enough effect; an effect the other way counts as inactive or inconclusive)
[3] = MultiTox-Fluor Cytotoxicity Assay - LYMP1-002 - Dead Cells (AID 960; active = well fitted curve in the direction sought with a large enough effect; an effect the other way counts as inactive or inconclusive; note: nearly all actives have a fitted effect of over 60% in size)
In short: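 Cells were plated, rested 5 hr, then treated with compound dilution series for 16 hr at 37 C. After adding substrate reagent and 60 min at room temperature, dead-cell protease fluorescence gave concentration-response curves fitted by the Hill equation.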

[4] = molecular target: Estrogen receptor (Homo sapiens) (UniProt P03372); assay: qHTS assay for small molecule antagonists of estrogen receptor alpha signaling (AID 588513; active = well fitted curve in the direction sought with a large enough effect in the signal ratio, with a control signal flat, not every such curve was filed as active; the % refers to the signal ratio)
In short: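 Cells were plated at 5000/well and incubated 4 h at 37 C. Compounds were added as 1:2 dilution series, duplicates. 17-beta-estradiol (0.5nM final) was added for 18 h before CCF4 detection.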

[5] = molecular target: Estrogen receptor (Homo sapiens) (UniProt P03372); assay: qHTS assay for small molecule agonists of estrogen receptor alpha signaling (AID 588514); note: nearly all actives have a fitted effect of over 70% in size
In short: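 Efficacy is expressed against 20 nM 17-beta-estradiol (100%) and DMSO basal (0%); EC50 from Hill equation. Assay: beta-lactamase reporter in ER-alpha-UAS-bla HEK 293 cells, 18 h compound incubation, CCF4 detection.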

[6] = molecular target: Glucocorticoid receptor (Homo sapiens) (UniProt P04150); assay: qHTS assay for small molecule agonists of glucocorticoid receptor signaling (AID 588532; active = well fitted curve in the direction sought with a large enough effect in the signal ratio, with a control signal flat; the % refers to the signal ratio); conditions: HeLa MMTV-bla, beta-lactamase ratio, agonist, 18 h; stronger effect = higher value; percent of dexamethasone control, DMSO zero
In short: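 Titration series, up to 92 uM, applied to GRE-bla HeLa cells for 18 h at 37 C. Detection by CCF4 FRET substrate after 2 h at RT.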

[7] = molecular target: Peroxisome proliferator-activated receptor gamma (Homo sapiens) (UniProt P37231); assay: qHTS assay for small molecule agonists of peroxisome proliferator-activated receptor gamma signaling (AID 588536; active = well fitted curve in the direction sought with a large enough effect in the signal ratio, with a control signal flat, not every such curve was filed as active; the % refers to the signal ratio)
In short: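 Cells were plated and held 6–6.5 h at 37 C, then compounds were added as a titration series. After a further 16 h, CCF4 dye was loaded for 2 h at room temperature and emission at 460/530 nm recorded.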

[8] = qHTS assay for small molecule agonists of retinoid X receptor alpha signaling (AID 588544); conditions: HEK293T RXRa-UAS-bla, beta-lactamase reporter, 18 h; 530 nm emission
[9] = molecular target: Thyroid hormone receptor beta (Homo sapiens) (UniProt P10828); assay: qHTS assay for small molecule antagonists of thyroid hormone receptor beta signaling (AID 588547; active = well fitted inhibition curve with a large enough effect in the signal ratio, with a control signal flat, not every such curve was filed as active; the % refers to the signal ratio;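 note: cells stimulated with 0.4 nM T3 agonist during compound exposure; series mostly up to about 77 µM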); conditions: TR-UAS-bla HEK293, beta-lactamase ratio, antagonist mode, 18 h
In short: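 TR-UAS-bla GripTite HEK293 cells in 2% charcoal/dextran FBS medium were preincubated 4 h at 37 C, given compound (0.59 nM to 92 uM) plus 0.4 nM T3 (final) for 18 h, then CCF4 for 2 h at RT; Hill fit gave IC50.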

[10] = qHTS assay for small molecule activators of the p53 signaling pathway (AID 651743; active = well fitted activation curve with a large enough effect in the signal ratio, not every such curve was filed as active; the % refers to the signal ratio; note: series mostly up to about 92 µM); conditions: HCT-116 p53RE-bla, beta-lactamase FRET ratio, 16 h; activation: stronger effect = higher value
In short: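 Agonist-mode quantitative HTS in HCT-116 cells carrying a p53-response-element beta-lactamase reporter; 16 h compound treatment at 37 C, then FRET substrate loading for 2 h at room temperature and fluorescence read.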

[11] = qHTS assay for small molecule disruptors of the mitochondrial membrane potential - 1 hr assay (AID 651754); note: nearly all actives have a fitted effect of over 35% in size
In short: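 Loss of mitochondrial potential shifts the cationic dye from red mitochondrial aggregates to green cytoplasmic monomers. Cells (HepG2) are treated with compound for 1 hr before a 30 min dye incubation at 37C.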

[12] = qHTS assay for small molecule disruptors of the mitochondrial membrane potential - 5 hr assay (AID 651755); note: nearly all actives have a fitted effect of over 40% in size
In short: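 Seed HepG2 overnight, add compound, incubate 5 hr at 37C and 5% CO2, stain 30 min with Mito-MPS, then measure monomer (490/535 nm) and aggregate (540/590 nm) fluorescence.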

[13] = molecular target: Tumor necrosis factor (Homo sapiens) (UniProt P01375); assay: qHTS assay to identify small molecules that stimulate Tumor Necrosis Factor-alpha (TNF-alpha) secretion (AID 651757; active = well fitted curve in the direction sought with a large enough effect in the signal ratio; the % refers to the signal ratio)
In short: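 Human monocytic THP-1 cells are plated, treated with compound and held at 37 C for 17 hrs. Labeled anti-TNF-alpha antibody mixture is then added; after 3 hr at room temperature, TR-FRET signal reports secreted TNF-alpha.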

[14] = qHTS assay for environmental chemicals that activate the Aryl hydrocarbon Receptor (AhR) signaling pathway (AID 651777; active = well fitted curve in the direction sought with a large enough effect; an effect the other way counts as inactive or inconclusive; note: nearly all actives have a fitted effect of over 15% in size); conditions: 1A2-DRE human hepatoma cells, luciferase, 24 h; activation: stronger effect = higher value
In short: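 Luminescence read-out: One-Glo added for 30 min at RT after 24 hr compound treatment (37 C, 5% CO2) of human hepatoma cells expressing a DRE/CYP1A2 promoter–luciferase reporter; increased signal indicates AhR activation.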

[15] = molecular target: Nuclear receptor ROR-gamma (Homo sapiens) (UniProt P51449); assay: qHTS assay for small molecule antagonists of the retinoid-related orphan receptor gamma (ROR-gamma) signaling pathway (AID 651802; active = well fitted curve in the direction sought with a large enough effect; an effect the other way counts as inactive or inconclusive;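 note: CHO cells with doxycycline-induced ROR-gamma expression; series mostly up to about 92 µM; nearly all actives have a fitted effect of over 60% in size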)
In short: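 Steps: cells dispensed; compound or DMSO transferred by pin tool; doxycycline added to induce the ROR response element-driven luciferase; plates held 16hr at 37C; ONE-Glo added and luminescence measured.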

[16] = qHTS assay for small molecule antagonists of the retinoid-related orphan receptor gamma (ROR-gamma) signaling pathway - cell viability counter screen (AID 720652; active = well fitted curve in the direction sought with a large enough effect in the repeat runs; an effect the other way counts as inactive or inconclusive;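 note: CHO reporter cells with doxycycline-induced ROR-gamma expression; series mostly up to about 92 µM; compound exposure lasted 16 hr before ATP read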)
In short: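 Steps: seed CHO cells bearing TET-inducible ROR and ROR response element-luciferase; rest 5 hr at 37 C; add compound, then doxycycline; incubate 16 hr; add CellTiter-Glo and read luminescence as ATP-based viability.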

[17] = molecular target: Nuclear receptor subfamily 1 group I member 2 (Rattus norvegicus) (UniProt Q9R1A7); assay: qHTS assay for small molecule activators of the rat pregnane X receptor (rPXR) signaling pathway (AID 651751; call rule not given here); conditions: rPXR reporter cells, luciferase (One-Glo), 24 h
[18] = qHTS assay for small molecule activators of the human pregnane X receptor (PXR) signaling pathway (AID 720659; call rule not given here)
[19] = molecular target: Vitamin D3 receptor (Homo sapiens) (UniProt P11473); assay: qHTS assay for small molecule antagonists of vitamin D receptor signaling (AID 588541);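 note: receptor activated by calcitriol during compound treatment; series mostly up to about 77 µM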
In short: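 VDR-UAS-bla HEK293T cells (2000/well, 2% charcoal-stripped FBS) were treated with titrated compounds plus 1-alpha,25-dihydroxyvitamin D3 (50 nM or 3 nM final) for 16 h at 37 C. CCF4 beta-lactamase fluorescence was read; Hill fits gave IC50.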

[20] = molecular target: Vitamin D3 receptor (Homo sapiens) (UniProt P11473); assay: qHTS assay for small molecule agonists of vitamin D receptor signaling (AID 588543)
In short: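 qHTS in agonist mode: compound titrations stimulate a VDR-driven β-lactamase reporter in HEK293T cells over 16 h at 37 °C. Response normalized to 50 nM 1α,25-dihydroxyvitamin D3 = 100%, DMSO = 0%; Hill fitting gives EC50 and maximal response.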

Chain of Cytochrome P450 3A4 (Homo sapiens) (P08684 whole entry, looked up): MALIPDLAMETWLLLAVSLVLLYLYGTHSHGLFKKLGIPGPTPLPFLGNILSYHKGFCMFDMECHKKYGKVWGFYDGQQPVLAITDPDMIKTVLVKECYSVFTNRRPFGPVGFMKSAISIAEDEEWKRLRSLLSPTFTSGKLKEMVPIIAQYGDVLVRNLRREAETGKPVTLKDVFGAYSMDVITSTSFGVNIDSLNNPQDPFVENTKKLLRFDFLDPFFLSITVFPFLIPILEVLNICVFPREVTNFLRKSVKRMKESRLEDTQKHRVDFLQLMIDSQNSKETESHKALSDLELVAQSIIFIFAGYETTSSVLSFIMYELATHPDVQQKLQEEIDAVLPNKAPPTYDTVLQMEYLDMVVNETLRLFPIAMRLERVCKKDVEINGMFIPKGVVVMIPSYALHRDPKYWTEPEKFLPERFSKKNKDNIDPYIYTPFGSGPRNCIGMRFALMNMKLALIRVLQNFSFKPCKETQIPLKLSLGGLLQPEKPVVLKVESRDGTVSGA
Chain of Vitamin D3 receptor (Homo sapiens) (P11473 whole entry, looked up): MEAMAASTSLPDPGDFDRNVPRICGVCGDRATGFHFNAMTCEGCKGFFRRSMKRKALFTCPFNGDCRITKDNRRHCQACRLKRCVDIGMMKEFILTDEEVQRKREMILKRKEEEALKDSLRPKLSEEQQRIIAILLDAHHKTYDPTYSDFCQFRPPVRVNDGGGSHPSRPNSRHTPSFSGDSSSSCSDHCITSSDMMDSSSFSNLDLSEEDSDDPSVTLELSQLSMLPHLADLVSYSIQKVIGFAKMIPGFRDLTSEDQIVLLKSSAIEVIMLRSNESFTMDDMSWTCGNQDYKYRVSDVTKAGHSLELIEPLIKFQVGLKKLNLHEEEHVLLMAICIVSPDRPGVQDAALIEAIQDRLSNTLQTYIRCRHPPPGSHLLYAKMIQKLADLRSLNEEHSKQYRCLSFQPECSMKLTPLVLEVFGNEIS
Chain of Thyroid hormone receptor beta (Homo sapiens) (P10828 whole entry, looked up): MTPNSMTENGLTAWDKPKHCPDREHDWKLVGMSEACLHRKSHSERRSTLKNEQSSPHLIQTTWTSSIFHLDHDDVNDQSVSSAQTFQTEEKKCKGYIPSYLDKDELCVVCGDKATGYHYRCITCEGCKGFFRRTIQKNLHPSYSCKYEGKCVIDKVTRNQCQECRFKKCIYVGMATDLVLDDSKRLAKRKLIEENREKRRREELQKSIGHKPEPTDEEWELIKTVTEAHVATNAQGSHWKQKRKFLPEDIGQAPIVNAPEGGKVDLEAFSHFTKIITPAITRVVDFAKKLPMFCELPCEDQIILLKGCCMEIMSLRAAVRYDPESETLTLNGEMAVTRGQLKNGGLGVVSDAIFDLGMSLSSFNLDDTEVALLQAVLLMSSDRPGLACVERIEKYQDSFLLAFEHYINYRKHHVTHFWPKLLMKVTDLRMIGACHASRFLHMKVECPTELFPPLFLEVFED
Chain of Glucocorticoid receptor (Homo sapiens) (P04150 whole entry, looked up): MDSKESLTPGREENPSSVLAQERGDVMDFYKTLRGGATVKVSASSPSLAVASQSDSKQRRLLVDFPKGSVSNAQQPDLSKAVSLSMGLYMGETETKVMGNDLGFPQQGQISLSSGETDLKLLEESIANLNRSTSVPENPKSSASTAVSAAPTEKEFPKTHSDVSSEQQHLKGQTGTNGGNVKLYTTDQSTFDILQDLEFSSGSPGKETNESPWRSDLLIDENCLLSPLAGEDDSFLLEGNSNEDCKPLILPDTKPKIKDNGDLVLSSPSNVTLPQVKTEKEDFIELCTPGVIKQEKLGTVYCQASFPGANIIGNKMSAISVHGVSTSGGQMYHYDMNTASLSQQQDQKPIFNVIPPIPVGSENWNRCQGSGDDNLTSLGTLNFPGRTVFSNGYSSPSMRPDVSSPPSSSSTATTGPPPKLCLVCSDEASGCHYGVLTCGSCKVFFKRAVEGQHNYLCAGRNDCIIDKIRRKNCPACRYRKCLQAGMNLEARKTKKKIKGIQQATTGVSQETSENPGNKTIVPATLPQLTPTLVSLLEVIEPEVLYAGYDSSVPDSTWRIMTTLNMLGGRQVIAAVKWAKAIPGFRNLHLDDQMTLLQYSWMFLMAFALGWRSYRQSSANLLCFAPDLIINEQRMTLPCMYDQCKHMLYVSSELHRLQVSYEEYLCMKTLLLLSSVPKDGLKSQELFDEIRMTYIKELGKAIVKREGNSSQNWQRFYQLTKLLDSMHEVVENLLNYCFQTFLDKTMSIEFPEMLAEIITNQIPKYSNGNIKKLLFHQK
Chain of Estrogen receptor (Homo sapiens) (P03372 whole entry, looked up): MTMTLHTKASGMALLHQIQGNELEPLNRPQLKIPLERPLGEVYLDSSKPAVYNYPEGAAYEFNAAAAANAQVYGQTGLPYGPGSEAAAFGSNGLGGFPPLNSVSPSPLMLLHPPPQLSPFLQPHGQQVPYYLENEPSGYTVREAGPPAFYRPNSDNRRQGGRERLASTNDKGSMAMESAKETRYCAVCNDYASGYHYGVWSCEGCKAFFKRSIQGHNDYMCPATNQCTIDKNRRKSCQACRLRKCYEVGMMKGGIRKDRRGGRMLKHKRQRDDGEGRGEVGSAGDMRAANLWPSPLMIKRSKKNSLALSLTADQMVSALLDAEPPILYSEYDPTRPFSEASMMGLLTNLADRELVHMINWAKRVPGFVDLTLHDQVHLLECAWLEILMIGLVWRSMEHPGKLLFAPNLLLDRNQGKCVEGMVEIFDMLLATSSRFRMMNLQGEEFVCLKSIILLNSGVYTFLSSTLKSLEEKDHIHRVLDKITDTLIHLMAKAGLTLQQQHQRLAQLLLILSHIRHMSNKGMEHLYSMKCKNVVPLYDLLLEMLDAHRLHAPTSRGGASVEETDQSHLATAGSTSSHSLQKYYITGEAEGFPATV
Chain of Peroxisome proliferator-activated receptor gamma (Homo sapiens) (P37231 whole entry, looked up): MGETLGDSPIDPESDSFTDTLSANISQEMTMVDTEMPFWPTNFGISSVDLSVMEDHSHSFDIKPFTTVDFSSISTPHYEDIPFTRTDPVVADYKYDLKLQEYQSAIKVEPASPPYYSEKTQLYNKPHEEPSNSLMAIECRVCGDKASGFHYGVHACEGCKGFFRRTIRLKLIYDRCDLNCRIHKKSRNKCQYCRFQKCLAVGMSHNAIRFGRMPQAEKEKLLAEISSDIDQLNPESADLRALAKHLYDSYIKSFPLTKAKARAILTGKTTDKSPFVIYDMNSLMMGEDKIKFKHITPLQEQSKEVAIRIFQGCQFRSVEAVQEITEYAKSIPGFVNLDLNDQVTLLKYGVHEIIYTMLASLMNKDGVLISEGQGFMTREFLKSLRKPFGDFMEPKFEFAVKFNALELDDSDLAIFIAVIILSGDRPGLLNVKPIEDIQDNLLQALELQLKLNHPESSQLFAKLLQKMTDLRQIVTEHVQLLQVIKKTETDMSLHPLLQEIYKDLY
Chain of Nuclear receptor subfamily 1 group I member 2 (Rattus norvegicus) (Q9R1A7 whole entry, looked up): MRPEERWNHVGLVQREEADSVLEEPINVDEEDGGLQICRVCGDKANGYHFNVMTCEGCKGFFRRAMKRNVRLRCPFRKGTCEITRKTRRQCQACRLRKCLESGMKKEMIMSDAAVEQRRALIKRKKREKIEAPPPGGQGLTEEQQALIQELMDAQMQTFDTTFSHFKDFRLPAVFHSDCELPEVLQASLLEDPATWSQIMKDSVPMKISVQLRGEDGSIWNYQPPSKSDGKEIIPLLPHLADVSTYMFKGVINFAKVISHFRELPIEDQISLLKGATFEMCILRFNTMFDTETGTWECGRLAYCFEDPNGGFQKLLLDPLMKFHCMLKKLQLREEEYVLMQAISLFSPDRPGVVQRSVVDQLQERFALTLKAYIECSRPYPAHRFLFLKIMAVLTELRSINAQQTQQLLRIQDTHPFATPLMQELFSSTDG
Chain of Tumor necrosis factor (Homo sapiens) (P01375 whole entry, looked up): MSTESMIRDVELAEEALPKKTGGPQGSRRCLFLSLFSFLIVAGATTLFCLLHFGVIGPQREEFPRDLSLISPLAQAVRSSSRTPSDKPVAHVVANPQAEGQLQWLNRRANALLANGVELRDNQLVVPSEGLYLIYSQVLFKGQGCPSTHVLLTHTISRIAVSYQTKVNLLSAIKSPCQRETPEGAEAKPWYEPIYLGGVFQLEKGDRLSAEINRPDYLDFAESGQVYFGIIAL
Chain of Nuclear receptor ROR-gamma (Homo sapiens) (P51449 whole entry, looked up): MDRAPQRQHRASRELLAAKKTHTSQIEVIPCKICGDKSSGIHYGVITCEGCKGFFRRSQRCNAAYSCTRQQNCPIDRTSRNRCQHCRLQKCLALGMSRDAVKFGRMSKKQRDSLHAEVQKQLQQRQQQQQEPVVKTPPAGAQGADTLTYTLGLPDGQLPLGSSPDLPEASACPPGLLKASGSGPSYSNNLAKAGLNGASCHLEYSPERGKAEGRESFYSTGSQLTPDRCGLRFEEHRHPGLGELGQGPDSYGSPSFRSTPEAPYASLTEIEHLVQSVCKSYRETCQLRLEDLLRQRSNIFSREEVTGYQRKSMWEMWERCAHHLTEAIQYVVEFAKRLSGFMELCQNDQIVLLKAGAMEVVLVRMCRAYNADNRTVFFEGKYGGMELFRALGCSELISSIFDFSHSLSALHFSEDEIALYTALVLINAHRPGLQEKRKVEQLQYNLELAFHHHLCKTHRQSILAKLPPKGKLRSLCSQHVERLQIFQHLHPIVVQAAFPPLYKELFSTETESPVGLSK

Row | SMILES | Potency [1] | Potency [2] | Potency [3] | Potency [4] | Potency [5] | activation [6] | outcome [7] | max response [8] | activity change % (negative = inhibition) [9] | activation [10] | Potency [11] | Potency [12] | outcome [13] | activation [14] | Potency [15] | Potency [16] | max response [17] | outcome [18] | outcome [19] | outcome [20]
1 | CC(=O)OC/C=C(\C)CCC=C(C)C | inactive | inactive | inactive | inactive | inactive | 3.31% (inactive) and -2.94% (inactive) | inactive | 4.32% and -5.25% | 10.6% (inactive) | -0.898% (inactive) and 4.78% (inactive) | inactive | inactive | inactive | 0.424% (inactive) and -0.161% (inactive) | inactive | inactive | 1.82% (inactive) and -1.93% (inactive) | inactive | – | –
2 | Cc1c(N=C=O)cccc1N=C=O | – | inactive | inactive | inactive | inactive | -8.06% (inactive) and -0.129% (inactive) | inactive | -9.85% and -4.8% | 2.21% (inactive) and -0.0232% (inactive) | -0.524% (inactive) and 6.01% (inactive) | – | inactive | inactive | 3.08% (inactive) and 0.198% (inactive) | inactive | inactive | -1.26% (inactive) and -0.744% (inactive) | inactive | inactive | inactive
3 | CCCCCCCCO | inactive | inactive | – | inactive | inactive | -2.22% (inactive) and -1.08% (inactive) | inactive | -1.34% and -17.2% and -8.68% | -10.6% (inactive) and 5.6% (inactive) and -2.56% (inactive) | -2.87% (inactive) and -7.85% (inactive) and -0.202% (inactive) | inactive | inactive | inactive | -0.529% (inactive) and -1.53% (inactive) and 2.03% (inactive) | inactive | inactive | -3.47% (inactive) and -2.32% (inactive) and 2.37% (inactive) | inactive | inactive | inactive
4 | CCO[Si](CCCN)(OCC)OCC | inactive | inactive | inactive | inactive | inactive | 5.03% (inactive) and 9.33% (inactive) | inactive | 12.6% and -3.12% | – | -1.64% (inactive) and -2.02% (inactive) | inactive | inactive | inactive | – | inactive | inactive | -3.96% (inactive) and 0.794% (inactive) | inactive | inactive | inactive
5 | CC1(C)CC(N=C=O)CC(C)(CN=C=O)C1 (stereo not given) | – | inactive | – | inactive | inactive | – | inactive | 0.0281% and -13.4% | 2.27% (inactive) and 3.24% (inactive) | 0.263% (inactive) and 0.482% (inactive) | inactive | inactive | inactive | 2.53% (inactive) and -0.0427% (inactive) | inactive | inactive | 1.05% (inactive) and -0.823% (inactive) | inactive | inactive | inactive
6 | CCC(C)c1ccccc1O (stereo not given) | inactive | inactive | inactive | – | – | -11.6% (inactive) and -11.3% (inactive) and 1.07% (inactive) | inactive | -16.8% and -5.28% and 4.79% | -2.64% (inactive) and 0.537% (inactive) | – | inactive | inactive | inactive | -0.0817% (inactive) and -0.418% (inactive) and 0.519% (inactive) | inactive | inactive | 11.2% (inactive) and -2.55% (inactive) and 1.18% (inactive) | inactive | inactive | inactive
7 | COc1ccccc1CNc1ncnc2ccc(-c3cccc(NS(C)(=O)=O)c3)cc12 | 3.16 µM (active) | – | – | – | – | – | – | – | – | – | – | – | – | – | – | – | – | – | – | –
8 | Nc1ccc(S(=O)(=O)O)cc1 | inactive | inactive | inactive | inactive | inactive | – | inactive | 8.69% and -7.04% | -11.7% (inactive) and 17.4% (inactive) | 3.7% (inactive) and 3.55% (inactive) | inactive | inactive | inactive | -0.977% (inactive) and -1% (inactive) | – | inactive | -3.61% (inactive) and -1.3% (inactive) | – | inactive | inactive
9 | Cc1ccc([N+](=O)[O-])cc1N | – | inactive | inactive | inactive | inactive | – | inactive | -6.56% and -2.61% | 15.7% (inactive) and 9.17% (inactive) | -1.56% (inactive) and -5% (inactive) | inactive | inactive | inactive | 6.03% (inactive) and 2.09% (inactive) | inactive | inactive | 0.691% (inactive) and 2.27% (inactive) | inactive | inactive | inactive
10 | Nc1ccc(Cl)cc1Cl | – | inactive | inactive | inactive | inactive | -1.05% (inactive) and -10.1% (inactive) | inactive | -10.9% | -5.09% (inactive) and -14.9% (inactive) | -2.62% (inactive) and -5.11% (inactive) | inactive | inactive | inactive | -1.04% (inactive) and 0.693% (inactive) | inactive | inactive | 2.63% (inactive) and 1.63% (inactive) | inactive | – | –
11 | NC1=NC(S)C2N=CN=C2N1 (stereo not given) | inactive | – | – | – | – | -9.94% (inactive) | – | – | 18.1% (inactive) | – | inactive | inactive | – | -2.51% (inactive) | inactive | – | -3.62% (inactive) | – | inactive | inactive
